Assay outcomes from PubChem.
NS1 inh = qHTS Assay for Inhibitors of Influenza NS1 Protein Function | Potency, µM (series often up to 46.1 µM), for the others: at the highest dose activity, positive = more growth | 270,000 tested, 0.4% active | AID 2326, 2010; calls by dose curve; also: actives are rising curves; nearly all actives have a fitted effect of over 50% in size
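In this qHTS, NS1 from influenza A is expressed in budding yeast, where it slows growth. Cells are switched from glucose to 2% galactose medium (pH 6.0, -URA), treated with compound, and growth recovery is read at OD600.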
TbPYK inhibitor = qHTS of Trypanosoma Brucei Inhibitors | Potency, µM (top dose mostly 76.8 µM), for inactives: at the highest dose activity, negative = inhibition, hits mostly inhibitors | TbPYK enzyme, Kinase-Glo Plus ATP luminescence, 45 min | 410,000 tested, 0.12% active | AID 624173, 2012; also: % is scaled to controls: 0 for no effect and ±100 for the full control effect; nearly all actives have a fitted effect of over 50% in size
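Activity of T. brucei pyruvate kinase was followed by Kinase-Glo Plus luminescence after the enzyme reacted 45 min at room temperature with 130 uM ADP (final) and substrate. Test compounds were added before ADP at multiple concentrations.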
Sm TGR block = qHTS Assay for the Inhibitors of Schistosoma Mansoni Peroxiredoxins. 360,000 tested, 3% active. AID 485364, 2010. Potency, µM (top dose mostly 114 µM), without a hit: at the top dose activity change, negative = inhibition, hits mostly inhibitors. Schistosoma mansoni thioredoxin glutathione reductase (TGR), Q962Y6. purified TGR, DTNB reduction, TNB absorbance 405 nm; also: % is scaled to controls: 0 for no effect and ±100 for the full control effect; nearly all actives have a fitted effect of over 60% in size
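TGR 20 nM + NADPH 100 uM (dispensed conc.), cpd preinc 15 min RT; start with NADPH (500 uM addition) then DTNB (15 mM addition). Kinetic TNB absorbance, 405 nm filter. Four-parameter Hill fit across titration.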
LmPK inhibitor = qHTS Assay for Inhibitors of Leishmania Mexicana Pyruvate Kinase (LmPK); Q27686; purified LmPK, Kinase-Glo ATP luminescence, 1 h; Potency, µM (series often up to 57.5 µM), inactives show top-dose activity change, negative = inhibition, most hits filed as inhibitors; 290,000 tested, 0.37% active; AID 1721, 2009; also: % is scaled to controls: 0 for no effect and ±100 for the full control effect
Target sequence (Q27686 whole entry, looked up): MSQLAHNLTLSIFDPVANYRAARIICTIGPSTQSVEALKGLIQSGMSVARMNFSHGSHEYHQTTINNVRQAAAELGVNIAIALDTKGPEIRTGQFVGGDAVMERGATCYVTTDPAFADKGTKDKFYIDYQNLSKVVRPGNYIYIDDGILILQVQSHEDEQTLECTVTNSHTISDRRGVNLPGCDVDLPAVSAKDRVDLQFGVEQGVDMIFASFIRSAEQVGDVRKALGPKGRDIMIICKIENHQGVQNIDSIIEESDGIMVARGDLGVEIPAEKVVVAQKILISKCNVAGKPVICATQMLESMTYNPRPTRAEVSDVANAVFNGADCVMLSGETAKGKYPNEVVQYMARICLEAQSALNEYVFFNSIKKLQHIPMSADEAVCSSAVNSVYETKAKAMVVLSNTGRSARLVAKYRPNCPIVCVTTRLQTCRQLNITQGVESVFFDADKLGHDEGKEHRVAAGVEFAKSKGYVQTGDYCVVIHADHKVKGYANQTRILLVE
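Purified LmPK (0.1 nM) with 0.5 mM PEP and 0.1 mM ADP in imidazole buffer pH 7.2 with MgCl2/KCl, 1 h at room temperature. ATP formed was read by luciferase luminescence and normalized to no-enzyme and uninhibited controls.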
SARS PLP yeast = qHTS of Yeast-based Assay for SARS-CoV PLP. S. cerevisiae expressing SARS-CoV PLpro, growth rescue. Potency, µM (top dose mostly 32.9 µM), for the others: top-dose activity, positive = growth rescue, actives largely listed as activators. 330,000 tested, 0.19% active. AID 485353, 2010; calls by dose curve; also: 0% is about no effect; nearly all actives have a fitted effect of over 55% in size
RE007 growth inh = qHTS Assay for Inhibitors of the HIV-1 protein Vpr. Potency, µM (top dose mostly 92.2 µM), without a hit: at the top dose activity change, negative = less growth, actives largely listed as inhibitors. 360,000 tested, 0.21% active. AID 651644, 2012. S. pombe RE007 Vpr strain, BacTiter-Glo ATP luminescence, 24 h; active = well fitted falling curve with a large enough effect; inconclusive = small, poorly fitted or top-dose-only effect; inactive = no such curve, though single readings can be large or run the other way; also: % is scaled to controls: 0 for no effect and ±100 for the full control effect; nearly all actives have a fitted effect of over 50% in size
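Fission yeast strain RE007, carrying one chromosomally integrated HIV-1 vpr copy, was seeded at OD 0.01 in PMG+AL medium with 23 nL pinned compound. After 24 h at 30 °C and 99% humidity, viability was read by BacTiter-Glo luminescence.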
* marks the source's active call; other numbers are inactive results; ? = inconclusive; nt = no result shown; [ ] = remark or other dose. This is a sample that favours compounds with a hit; in the whole collection about 3.3% have one here. Unless noted, calls follow the shape of the dose curve; as a rule, active = well fitted curve in the direction sought with a large enough effect; inconclusive = small, poorly fitted or top-dose-only effect, or another doubt; inactive = no such curve, though single readings can be large; an effect the other way counts as inactive or inconclusive. Potency is read from the fitted curve at half-maximal effect.

SMILES	NS1 inh	TbPYK inhibitor	Sm TGR block	LmPK inhibitor	SARS PLP yeast	RE007 growth inh
CN(C)S(=O)(=O)N1CCC(N2CCN(Cc3ccc(F)cc3)C(=O)C2=O)CC1	nt	1%	8%	nt	nt	nt
Fc1cccc(CN2CCN(Cc3nc(-c4cnccn4)no3)CC2)c1	1%	-1%	nt	0%	-1%	-14%
Cc1cnc2c(c1SCC(=O)Nc1ccc(F)cc1F)c(=O)n(C)c(=O)n2C	nt	2%	0%	nt	nt	nt
Nc1c(C(=O)Nc2ccccc2)sc2nc(-c3ccco3)ccc12	4%	-5%	1µM*	-1%	-2%	-5%
CCC1=[N+](CC(=O)c2ccc(Br)cc2)CCn2c(C)ccc21	7%	5%	18µM*	-4%	7%	-14%
CC(=O)c1ccc(N2CCN(c3ncnc4c3nc3n4CCCC3)CC2)cc1	nt	-4%	3%	nt	nt	nt
COc1ccc(N(Cc2cccs2)C(=O)c2ccc(Br)o2)cc1	nt	8%	-3%	nt	nt	nt
CCc1ccccc1NC(=O)/C(=C/c1ccco1)c1ccccc1	-12%	-6%	35µM*	3%	-20%	-8%
Cc1cc(N2CCN(C)CC2)nc2ccc(NC(=O)Nc3ccccc3Cl)cc12	nt	0%	3%	nt	nt	nt
COc1ccccc1-c1noc(-c2ccc(N3CCOCC3)c([N+](=O)[O-])c2)n1	nt	-3%	-5%	nt	nt	nt
COc1ccc(-c2nsc(NC(=O)COc3ccc(C)c(C)c3)n2)cc1	nt	1%	2%	nt	nt	nt
Cc1nc(-c2ccc([N+](=O)[O-])cc2)sc1C(=O)O	6%	-10%	6%	16µM*	0%	-24%
COc1cc(N2CCC(N3CCN(C)CC3)CC2)ccc1Nc1ncc(Cl)c(Nc2ccccc2S(=O)(=O)C(C)C)n1	nt	-24%	nt	nt	nt	nt
COc1ccccc1C(=O)Nc1ccc(-c2cc(C(F)(F)F)nn2-c2ccccc2)cc1	nt	4%	-9%	nt	nt	nt
COc1ccc(-c2csc(N(Cc3ccco3)C(=O)c3cccs3)n2)cc1	-3%	0%	13µM*	0%	-1%	37%
O=C(/C=C/c1ccco1)N(Cc1cccc(F)c1)C1CCS(=O)(=O)C1 (configuration not stated)	12%	-7%	10µM*	-5%	2%	2%
O=C(c1ccccc1)N1CCC(CC2CC(c3cccc(Br)c3)=NO2)(C(=O)NCC2CCCCC2)CC1 (configuration not stated)	?	-4%	-1%	-4%	0%	9%
Cc1ccc(CN(C)C(=O)c2cc(COc3cccc(C(F)(F)F)c3)on2)o1	-13%	?	10µM*	3%	-11%	-4%
CC(=O)N1CCc2cc(C(=O)CN3CCN(c4cccc(Cl)c4)CC3)ccc21	-8%	-6%	25µM*	5%	-5%	1%
COc1ccc(OC)c(NC(=O)c2csnn2)c1	nt	-21%	2%	nt	nt	nt
CC(=C/C(=O)O)/C=C/c1ccco1	-14%	?	7.9µM*	6%	-11%	-4%
CCC(=O)Nc1ccc2nc(SCCOc3ccc(C)cc3OC)sc2c1	nt	2%	0%	nt	nt	nt
Cc1nn(C)c(C(=O)Sc2ccccc2)c1[N+](=O)[O-]	-61%	-3%	2.5µM*	-4%	-6%	?
CCOC(=O)N/N=C/c1ccc(N(CC)CC)cc1O	-23%	3%	-1%	1%	-21%	-10%
O=[N+]([O-])c1c(Nc2ccccc2O)cc(N2CCOCC2)c2nonc12	-8%	-1%	4%	10%	0%	15%
SMILES	NS1 inh	TbPYK inhibitor	Sm TGR block	LmPK inhibitor	SARS PLP yeast	RE007 growth inh
CCCCn1c(N)c(N(CC(C)C)C(=O)C2=NN(c3ccccc3)C(=O)CC2)c(=O)[nH]c1=O	nt	5%	89µM*	nt	0%	-16%
Cc1cccc(C2Nc3cccc4cccc(c34)N2)c1	5%	-1%	20µM*	-10%	1%	2%
N#Cc1ccc(NC(=O)c2ccc3c(c2)nnn3C2CCCC2)cc1	nt	-3%	4.5µM*	nt	nt	nt
NC(=O)c1ccc(-c2ccc(Br)cc2)o1	-64%	-2%	40µM*	-3%	-28%	-11%
Cc1ccccc1CNC(=O)c1ccc(CS(=O)Cc2ccc(Cl)cc2)o1 (configuration not stated)	nt	0%	-4%	nt	nt	nt
CC(C)c1nc2oc3c(N4CCNCC4)ncnc3c2c2c1CCC2	3.2µM*	4%	nt	nt	nt	-12%
Cc1cc(Nc2c(C)n(C)n(-c3ccccc3)c2=O)n2c(nc3cc(F)c(F)cc32)c1C#N	-2%	-16%	8.9µM*	-3%	-1%	-5%
COC(=O)c1ccccc1NC(=O)CSc1nncn1C	nt	2%	-5%	5%	0%	3%
Nc1ccn([C@@H]2O[C@H](CO)[C@@H](O)C2(F)F)c(=O)n1	nt	0%[157 µM]	nt	nt	nt	nt
COc1ccc(NC(=O)Cn2c(=O)n(Cc3ccccc3)c(=O)c3oc4ccccc4c32)cc1Cl	nt	5%	9%	nt	nt	nt
C(=C\c1ccco1)/c1nc2ccccc2[nH]1	-4%	-20%	3.2µM*	?	-4%	-26%
Cc1ccc(C)c(C(=O)Cn2ncc(Cl)c(Cl)c2=O)c1	3%	2%	50µM*	-6%	-2%	19%
O=C(NCc1ccccc1)C1(CC2CC(c3ccccc3)=NO2)CCNCC1 (configuration not stated)	nt	-9%	50µM*	nt	-2%	8%
CSc1ccccc1C(=O)NC(C)c1ccc(-n2ccnc2)cc1 (configuration not stated)	9%	1%	5.6µM*	-10%	4%	-3%
Cc1cc(C)cc(NC(=O)Cn2cc(S(=O)(=O)NC(C)(C)C)c(S(=O)(=O)NC(C)(C)C)c2)c1	nt	1%	-2%	nt	nt	nt
CCn1nccc1C(=O)Nc1cc(Cl)cc(Cl)c1	-25%	-1%	-4%	4%	-19%	-10%
Cc1cccc(-n2ncc3c(NCc4ccco4)ncnc32)c1	-16%	-3%	45µM*	2%	-22%	-12%
O=C(O)c1cc(-c2cccs2)nn1-c1cccc(Cl)c1	nt	0%	-10%	-2%	2%	2%
Cn1nnnc1SCC1=C(C(=O)O)N2C(=O)C(NC(=O)Cn3nc(C(F)F)cc3C3CC3)C2SC1 (configuration not stated)	nt	-3%	3.5µM*	2%	1%	2%
Cc1cc(=O)[nH]c(N/N=C/c2cc(C)n(-c3ccccc3)c2C)n1	10%	-2%	32µM*	-21%	1%	4%
